From PubChem BioAssay
MCF10A rerep – A quantitative high throughput screen for small molecules that induce DNA re-replication in MCF 10a normal breast cells; actives 2.9% (n = 350,000); AID 624296, 2012; MCF 10A DNA re-replication, Hoechst nuclear intensity, 48 h; Potency, µM (series often up to 46.1 µM), for the others: at the highest dose activity, positive = re-replication, usual class: activators; further: % of control where 0% means no effect; nearly all actives have a fitted effect of over 50% in size
KB-3-1 tox – qHTS assay for MDR1-selective chemotherapeutics: Primary screen using the parental adenocarcinoma cell KB-3-1 | KB-3-1 viability, CellTiter-Glo ATP luminescence, 72 h | Potency, µM (doses to about 46.1 µM), usual class: cytotoxic | actives 1.4% (n = 400,000) | AID 1347075, 2019; further: on the % scale 0 is the no-effect control and ±100 the full control effect; nearly all actives have a fitted effect of over 60% in size
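Using CellTiter-Glo luminescence, growth of non-resistant KB-3-1 adenocarcinoma cells is assessed 72 h after pin-tool compound addition at 37 °C. Normalized responses across the concentration series yield fitted curves.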
HT1080NT lethal – qHTS for induction of synthetic lethality in tumor cells producing 2HG: qHTS for the HT-1080-NT fibrosarcoma cell line; HT-1080-NT fibrosarcoma viability, CellTiter-Glo ATP luminescence, 48 h; Potency, µM (top dose mostly 46.1 µM), without a hit: at the top dose activity, negative = less viability, actives largely listed as cytotoxic; actives 1.6% (n = 360,000);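 further: NT is the 2HG producing partner of a matched IDH1 knockdown line; 0% = DMSO-treated cells and -100% = media-only wells without cells; nearly all actives have a fitted effect of over 55% in size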
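Viability of the 2HG-overproducing fibrosarcoma line after 48 hours of compound exposure at 37 degrees C was determined by luminescence with CellTiter-Glo, and concentration-effect curves were then fitted and categorized.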
SW480 rereplic – A quantitative high throughput screen for small molecules that induce DNA re-replication in SW480 colon adenocarcinoma cells. Potency, µM (doses to about 46.1 µM), for the others: at the highest dose re-replication activation, usual class: activators. actives 1.8% (n = 340,000). SW480 DNA re-replication, Hoechst DNA content imaging, 48 h; further: % of control where 0% means no effect; nearly all actives have a fitted effect of over 55% in size
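250 cells/well; 23 nL cpd via pin tool; 48 hr, 37 C, 5% CO2; Hoechst 40 min; imager read of total nuclear intensity, ex 405/em 500-530 nm.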
HT1080 IDH1KD tx – qHTS for induction of synthetic lethality in tumor cells producing 2HG: qHTS for the HT-1080-IDH1KD cell line | HT-1080 IDH1 knockdown viability, ATP luminescence, 48 h | Potency, µM (top dose mostly 46.1 µM), for inactives: at the highest dose activity, negative = toxicity, most hits filed as cytotoxic | actives 2% (n = 360,000) | AID 686971, 2013;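 further: 0% = DMSO wells and -100% = cell-free medium wells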
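CellTiter-Glo luminescence after 48 h compound exposure at 37 degrees C of IDH1-knockdown HT-1080 cells in 5% FBS RPMI. %Activity scaled between DMSO wells and cell-free media wells, with curves fitted and assigned curve classes.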
KB-V1 cytotox – qHTS assay for MDR1-selective chemotherapeutics: Primary screen using the drug-selected MDR subline cells KB-V1; Potency, µM (series often up to 46.1 µM), actives largely listed as cytotoxic; AID 1347076, 2019; actives 3.4% (n = 400,000); KB-V1 MDR cells viability, CellTiter-Glo, 72 h; further: on the % scale 0 is the no-effect control and ±100 the full control effect; nearly all actives have a fitted effect of over 60% in size
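Following 72 h at 37 degrees C with compound, KB-V1 cell viability was read by CellTiter-Glo luminescence, medium being phenol-red-free DMEM plus 10% FBS; concentration-response parameters came from normalized, curve-fitted qHTS data.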
* hit, by the source's call; i = inactive; u = inconclusive; x = no result given; [ ] = another dose, or the depositor's remark. Most compounds without a hit are left out; they make up all but 7.9% or so of the library. The call rests on the fitted dose curve; in most records, active means well fitted curve in the direction sought with a large enough effect; inconclusive means small, poorly fitted or top-dose-only effect, or another doubt; inactive means no such curve, though single readings can be large; an effect the other way counts as inactive or inconclusive. Potency means the concentration at half of the fitted maximal effect.

SMILES	MCF10A rerep	KB-3-1 tox	HT1080NT lethal	SW480 rereplic	HT1080 IDH1KD tx	KB-V1 cytotox
CCNC(=S)NNC(=O)c1ccccn1	21.4%	i	1.4%	-324.1%	-25.1%	11.6µM*
CCCCOCCCNC(=O)C[C@@H]1C[C@@]2(C(=O)OCC)CCC=C2N(Cc2ccc3c(c2)OCO3)C1=O	x	i	-14.6%	x	-0.1%	u
Oc1ccc(C[C@@H]2CNCCN2CCc2cc(C(F)(F)F)cc(C(F)(F)F)c2)cc1	u	i	u	14.0%	-22.1%	i
CCOC(=O)C1=C(C)NC(C)=C(C(=O)OCC)C1c1ccccc1C=CC(=O)OC(C)(C)C	u	x	x	29.9µM*	x	x
CCNC(=S)/N=C(\N)Nc1nc(C)c2cc(C)ccc2n1	6.3%	u	-4.0%	6.4%	1.4%	9.2µM*
CCc1nnc(NC(=O)c2ccc(Br)c(S(=O)(=O)N3CCOCC3)c2)s1	0.3%	i	0.7%	24.7%	-16.2%	u
Cc1ccc(OCC(=O)Nc2c(Cl)ccc3nsnc23)cc1C	x	i	x	x	x	u
O=C(CCN1CCCCCC1)Nc1ccc2c(c1)OCCO2	0.5%	i	16.0%	0.4%	19.8%	i
CCCN1C(=O)c2cccc3c(N4CCCCC4)ccc(c23)C1=O	3.66µM*	i	2.6%	x	7.1%	u
Cc1ccc(CNC(=O)CSc2nc3ccsc3c(=O)n2Cc2ccc(C(=O)O)cc2)cc1	0.651µM*	i	11.4%	-22.7%	-0.4%	u
CCCCCC(=O)N[C@@H](c1ccccc1)[C@@H](O)C(=O)O[C@H]1C[C@@]2(O)[C@@H](OC(=O)c3ccccc3)C3[C@](C)(C(=O)[C@H](OC(C)=O)C(=C1C)C2(C)C)[C@@H](O)C[C@H]1OC[C@@]31OC(C)=O (stereo partly specified)	u	0.206µM*	u	0.184µM*	0.0058µM*	u
CCOc1ccc(C)cc1S(=O)(=O)n1cnc2ccccc21	23.1µM*	13µM*	9.2µM*	u	13µM*	u
COc1cc2nc(N(C)CCCNC(=O)[C@@H]3CCCO3)nc(N)c2cc1OC	3.9%[20.6 µM]	x	x	-6.6%[20.6 µM]	x	x
CC(C)(CNC(=S)NCCc1ccccc1)CNC(=S)NCCc1ccccc1	23.1µM*	u	u	u	u	i
Cc1[nH]n(-c2ccccc2)c(=O)c1N=Nc1ccc2c(c1)OCCO2	-12.7%	i	10.9%	-1.5%	15.4%	i
CC1CN(c2ccc([N+](=O)[O-])cc2C#N)CC(C)O1 (stereo unspecified)	0.4%	i	9.8%	12.6%	11.0%	u
Cc1ccc(C)c(-n2c(-c3ccncc3)n[nH]c2=S)c1	-0.3%	i	14.2%	-9.0%	20.4%	i
O=c1[nH]c(=O)n(C2C[C@H](O)[C@@H](CO)O2)cc1C(F)(F)F (stereo partly specified)	u	i	u	15.4%	4.11µM*	i
Cc1nnc(SCC(=O)N2CCC(c3noc4ccc(F)cc34)CC2)s1	u	i	2.9%	-2.1%	3.6%	u
NC(=O)c1ccccc1OCC(=O)N1CCc2ccccc2C1	2.2%	i	-2.9%	10.3µM*	-2.8%	u
O=C(CN1CCN(c2ccc(O)cc2)CC1)Nc1cc([N+](=O)[O-])ccc1Cl	-2.1%	i	4.1%	1.5%	10.5%	8.2µM*
O=[N+]([O-])c1ccc(S(=O)(=O)Nc2nc3ccccc3nc2Nc2ccccc2)cc1	9.7%	i	5.9%	12.9%	0.0%	5.17µM*
CCNc1ccc(Br)cc(C(=O)/C=C/c2ccc(Cl)cc2Cl)c1=O	20.6µM*	u	u	u	u	18.4µM*
